The text below walks through data of PubChem BioAssay (NCI).

A short description of the assay: NCI Yeast Anticancer Drug Screen. Data for the rad18 strain (AID 177). To be noted: S. cerevisiae rad18 mutant growth inhibition, stronger effect = higher value. As for the experimental part: Growth inhibition of yeast strains with defined genetic alterations is measured as a screen for potential anti-cancer activity. Selected strains with alterations in DNA damage repair or cell cycle control were exposed to compounds and growth inhibition was measured relative to vehicle treated controls. The strain used in this assay is rad18

Compounds without any hit were thinned out: in the full panel of roughly 79,000, 15% have a hit. Unmarked numbers belong to inactive results. Active and inactive are the calls of the source. Rule as the data show it: active = growth inhibition above about 70%; inactive = the rest.

`NC(=O)NN=C(CS)CS`: the growth inhibition is, setting by setting: (at 1.2 µM) -1%; (at 3.7 µM) 6%; (at 11.0 µM) 19%; (at 33.0 µM) 61%; (at 100.0 µM) 95% (active).
On to `O=C(O)CNc1ccc(Cl)c(Cl)c1`, for which the growth inhibition (at 1.2 µM) was -2%; the growth inhibition (at 3.7 µM) was -4%; the growth inhibition (at 11.0 µM) is 2%; the growth inhibition (at 33.0 µM) is 76% (active); the growth inhibition (at 100.0 µM) is 98% (active).
In the same order, the values of `CC(C)=CC(=O)O[C@@H]1CC(C)(C)CC2C3=CCC4[C@]56CC[C@](O)(OC5)C(C)(C)C6CC[C@@]4(C)C3(C)CC[C@]21C(=O)O` (stereo not given in full) are 9%, 42%, 36%, 95% (active) and 94% (active).
In the same order, the values of `O=Nc1cccnc1N=O` are 35%, 86% (active), 94% (active), 98% (active) and 98% (active).
For `NC(N)=N/N=C\c1c2ccccc2cc2ccccc12` the same measures were -74%, -68%, -51%, -30% and 95% (active).
For `CCOC(=O)c1cc([N+](=O)[O-])cc([N+](=O)[O-])c1Sc1ncnc2nc[nH]c12`, the growth inhibition was -18% (at 1.2 µM); -7% (at 3.7 µM); 28% (at 11.0 µM); 81% (active) (at 33.0 µM); 97% (active) (at 100.0 µM).
For `CC(C(=O)N1C(=O)N(C(=O)[C@H](C)C(O)c2ccccc2)[C@H](c2ccccc2)[C@H]1c1ccccc1)[C@@H](O)c1ccccc1` (stereo not given in full) the same measures were 0%, 6%, 25%, 45% and 53%.
For `Cc1ccc(-c2ccc(Nc3c4ccccc4nc4ccccc34)cc2)cn1` the same measures were 0%, -10%, 12%, 89% (active) and 86% (active).
